The nature of assay [1]: qHTS profiling of the MIPE4 collection as inhibitors of Plasmodium falciparum (DD2) proliferation (AID 743345). Conditions: P. falciparum Dd2 in erythrocytes, SYBR Green DNA, 72 h; at 28.5 µM (top of the series) unless noted. Summed up: (§1)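 Erythrocytes infected with P. falciparum (0.3% parasitemia, 2.5% hematocrit) incubated with compounds 72 h at 37 C, 5% CO2. Lysis with saponin/Triton buffer containing SYBR Green I, overnight at room temperature in the dark; DNA fluorescence (485/535 nm) normalised to 0.29 uM artemisinin and DMSO.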
For orientation: qHTS replaces the single test concentration by a dilution series.

Assay [2] in a line: qHTS profiling of the MIPE4 collection as inhibitors of Plasmodium falciparum (DD2) proliferation (Rep 2) (AID 743346). The note with it: P. falciparum Dd2 in erythrocytes, SYBR Green DNA, 72 h; at 28.5 µM (top of the series) unless noted. Summed up: as §1
The nature of assay [3]: qHTS profiling of the MIPE4 collection as inhibitors of Plasmodium falciparum (HB3) proliferation (AID 743347).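 Note: plate controls were DMSO vehicle wells for no effect and artemisinin wells for full effect.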 The note with it: P. falciparum HB3 in erythrocytes, SYBR Green DNA, 72 h; at 28.5 µM (top of the series) unless noted. Summed up:
as §1

As to `OCc1ccccc1O[C@@H]1O[C@H](CO)[C@H](O)[C@H](O)[C@H]1O`, the parasite growth remaining, % of DMSO control (lower = more inhibition) in assay [1] is 96.7%. Further, in assay [2], the parasite growth, % of control (lower = inhibition) turned out to be 89.7%.

`O=C1NC(=O)[C@@H](c2cn3c4c(cccc24)CCC3)[C@H]1c1c[nH]c2ccccc12` came in with a parasite growth remaining, % of DMSO control (lower = more inhibition) in assay [1] of 94.8%. Besides, the parasite growth, % of control (lower = inhibition) in assay [2] worked out at 86.1%. Also, in assay [3], the growth, % of control was 60.4%.

`CCCCCCCCCCCCc1ccc(S(=O)(=O)Nc2nncs2)cc1` gave a parasite growth remaining, % of DMSO control (lower = more inhibition) in assay [1] of 92.3%. In assay [2], the parasite growth, % of control (lower = inhibition) turned out to be 80.6%. The compound further returned a growth, % of control in assay [3] of 117%.

Consider `C=CC(=O)N1CCc2ccc(-n3c(=O)ccc4cnc5ccc(-c6cnn(C)c6)cc5c43)cc21`, for which the parasite growth remaining, % of DMSO control (lower = more inhibition) in assay [1] came out at 8.35%. In addition, the parasite growth, % of control (lower = inhibition) in assay [2] stood at 8.38%. This compound registered a growth, % of control in assay [3] of 4.27%.

Turning to `CN(C)CCN1C(=O)c2cccc3cc(N)cc(c23)C1=O`, the parasite growth remaining, % of DMSO control (lower = more inhibition) in assay [1] amounted to 12.6%. Further, in assay [2], the parasite growth, % of control (lower = inhibition) was determined as 10.8%. Also, the growth, % of control in assay [3] came out at 9.26%.

`COc1cc(OC)c(C=CS(=O)(=O)Cc2ccc(OC)c(NCC(=O)O)c2)c(OC)c1` came in with a parasite growth remaining, % of DMSO control (lower = more inhibition) in assay [1] of 82.7%. The parasite growth, % of control (lower = inhibition) in assay [2] is 77.6%. Besides, in assay [3], the growth, % of control worked out at 68.2%.

`CCN(CC)CCCCNc1ncc2c(n1)N(C)C(=O)N(c1c(Cl)c(OC)cc(OC)c1Cl)C2`: in assay [1], the parasite growth remaining, % of DMSO control (lower = more inhibition) was found to be 17.7%. For the same compound, the parasite growth, % of control (lower = inhibition) in assay [2] came out at 23.7%. The compound also yielded a growth, % of control in assay [3] of 11.3%.

`COC1=C(OC)C(=O)C(CC=C(C)CCC=C(C)CCC=C(C)CCC=C(C)CCC=C(C)CCC=C(C)CCC=C(C)CCC=C(C)CCC=C(C)CCC=C(C)C)=C(C)C1=O` returned a parasite growth remaining, % of DMSO control (lower = more inhibition) in assay [1] of 46.1%. In addition, the parasite growth, % of control (lower = inhibition) in assay [2] is 131%. Moreover, in assay [3], the growth, % of control came out at 97.8%.

In the case of `O=C(CN1C(=O)C2(CCCC2)NC[C@H]1c1cc(F)cc(F)c1)Nc1ccc2c(c1)C[C@@]1(C2)C(=O)Nc2ncccc21`, the parasite growth remaining, % of DMSO control (lower = more inhibition) in assay [1] was determined as 86.9%. Moreover, in assay [2], the parasite growth, % of control (lower = inhibition) is 26.1%. This compound yielded a growth, % of control in assay [3] of 40.3%.

As for `CC(Cc1ccc(O)c(O)c1)(NN)C(=O)O` (stereo not given), the parasite growth remaining, % of DMSO control (lower = more inhibition) in assay [1] is 15.4%. The parasite growth, % of control (lower = inhibition) in assay [2] is 75.5%. This compound also had a growth, % of control in assay [3] of 54.9%.

Take `CC[C@H](CC[C@@H](C)[C@H]1CC[C@H]2[C@@H]3CC=C4C[C@@H](O)CC[C@]4(C)[C@@H]3CC[C@]12C)C(C)C`: the growth, % of control in assay [3] amounted to 100%.

These data come from PubChem BioAssay (NCATS).
